Results from the supplement of paper PMC13380429.

What was measured:
[1] = system: Vero E6 infected with SARS-CoV-2; experiment: morphology score (similarity to uninfected cells); higher = more like uninfected cells; conditions: 24 h
[2] = system: Vero E6 infected with SARS-CoV-2; experiment: SARS-CoV-2 infection rate relative to infected DMSO; higher = more infection, active = 60 or less; conditions: 24 h

Row | SMILES | morphology score [1] | SARS-CoV-2 infection rate [2]
1 | CC[N+](CC)(CCCNC1=CC(=O)C(NCCC[N+](CC)(CC)Cc2ccccc2)=CC1=O)Cc1ccccc1 [benzoquinonium-dibromide] (10 µM) | -0.00889 | 113% (inactive)
2 | O=C(Nc1c(Cl)cncc1Cl)c1ccc(OC(F)F)c(OCC2CC2)c1 [roflumilast] (10 µM) | 0.202 | 97% (inactive)
3 | c1ccc(C[C@H](c2ccccc2)N2CCCCC2)cc1 (racemic) [1-(1,2-diphenylethyl)piperidine-(+/-)] (10 µM) | 0.349 | 69% (inactive)
4 | O=P(O)(O)C(O)(Cc1cccnc1)P(=O)(O)O [risedronate] (10 µM) | 0.123 | 89% (inactive)
5 | CCC(C)(CN(C)C)OC(=O)c1ccccc1 (configuration not stated) [amyleine] (10 µM) | -0.104 | 120% (inactive)
6 | Nn1cnc2cc3ccccc3cc2c1=O [centazolone] (10 µM) | -0.195 | 116% (inactive)
